The text below walks through data of PubChem BioAssay (NCI).

This is part of a sample that, as a whole, favours compounds with a hit. Of some 83,000 tested, about 20% had one in any assay.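 Method: cells in 96-well plates; compound added at one concentration; 48 h incubation; percent growth measured; values under 10 scored active.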 A number with no mark means an inactive call. Active and inactive are the calls of the source.

The test system of this experiment is OVCAR-8 ovarian. Put plainly: NCI-60 one-dose screen, 48 h (100 = growth as untreated, 0 = no growth, -100 = all killed). As to conditions: 10 µM unless noted. On the procedure: Growth inhibition of the OVCAR-8 human tumor cell line is measured as a screen for anti-cancer activity. Cells are grown in 96 well plates and exposed to the test compound for 48 hours. Compounds are tested at a single concentration, which is 10^-5 M for most compounds. The reported endpoint is percent growth (GI% or GIPRCNT), where numbers from 0 - 100% represent growth inhibition, and numbers from -100% - 0 represent cell death. For example, a value of 40 represents 60% growth inhibition. A value of 0 means no net growth occurred over the course of the experiment. A value of -40 indicates 40% of cells at the beginning of the experiment died by the end of the experiment. A value of -100 means all cells are dead at the end of the experiment.
NCI-60 Human Tumor Cell Lines Screen was performed using the standard one-dose NCI protocol, which is described in more detail at https://dtp.cancer.gov/discovery_development/nci-60/default.htm.
Compounds with GIPRCNT values below 10 were considered active. Activity score was based on GIPRCNT using the following formula: […]
Score is 0 for GIPRCNT values of 100 or above, 50 for GIPRCNT values of 0, and 100 for GIPRCNT values of -100.
On to `CC(=O)OCC1SC(OC(C)=O)C(NC(=O)/C=C/CCl)C(OC(C)=O)C1OC(C)=O` (stereo not given), for which the growth was 98.2%. Turning to `COc1ccc2nc(-c3ccc(Cl)cc3)cc(C(=O)N3N=C(c4ccc(N)cc4)CC3c3ccccc3)c2c1` (stereo not given), the growth is 54%.

For `COc1ccc(C2C(c3ccccc3)C(=O)N2c2cc(OC)c(OC)c(OC)c2)cc1I` (stereo not given), the growth is 16.7%. For the compound `COc1cc2cc(c1Cl)N(C)C(=O)C[C@H](OC(=O)[C@H](C)N(C)C(=O)CCS)C[C@]1(C)O[C@H]1[C@H](C)[C@@H]1C[C@@](O)(NC(=O)O1)[C@H](OC)/C=C/C=C(\C)C2`, the growth is 13.7%. Then `C#C[C@@]1(O)[C@@H](CO)O[C@@H](n2ccc3c(N)ncnc32)[C@@H]1O`, with -21.7% (active); and `COc1cc(N=Nc2cc(S(=O)(=O)O)cc3cc(S(=O)(=O)O)cc(O)c23)c(C)cc1N=Nc1c(S(=O)(=O)O)cc2cc(Nc3ccccc3)ccc2c1O`, with 106%; and `CCN1CCN(c2ccc(NC(=O)Nc3nc4ccc(-c5ccccc5OC)cc4s3)cc2)CC1`, with -52.5% (active). `COc1cc(NC(=O)c2cc(O)c(C/C=C(\C)CCC=C(C)C)c(O)c2)cc2c1O[C@]1(C)CC[C@@H](O)C(C)(C)[C@H]1C2`: the growth is 23.5%.

With `COc1cc2c(cc1OCCCOc1cc3c(cc1OC)C(=O)N1CC(F)(F)C[C@H]1C=N3)N=C[C@@H]1CC(F)(F)CN1C2=O`, the growth is 17.8%.

Consider `COc1ccc(-c2cn(-c3ccc(Cl)cc3)c(=S)[nH]2)cc1OC`, for which the growth was 53%.

For the compound `NC(=O)CN1C(=O)c2ccccc2C1=O`, the growth was 103%. `NC[C@@H]1CCN(c2cc3c(cc2F)c(=O)n(N)c(=O)n3Cc2ccc(-c3ccccc3)cc2)C1`: the growth was 96.3%. In the case of `CN(C)c1ccc(-c2ccc3[nH]c(=O)nc(-c4ccc(F)cc4)c3c2)cn1`, the growth was 43.5%.

With `COc1ccc2c(c1)C1(C(=O)N2)C(C#N)=C(c2ccccc2)Nc2c1c(-c1ccccc1)nn2-c1ccccc1` (stereo not given), the growth is -10.9% (active). `Cc1cccc(C)c1Nc1nnc(-c2ccc(F)cc2)o1`: the growth is 109%. The figure for `C#C[C@@]1(O)[C@@H](CO)O[C@@H](n2cc(Cl)c3c(N)ccnc32)[C@@H]1O` is 26.9%; for `O=C(Nc1ccc2ncnc(Nc3cccc(C(F)(F)F)c3)c2c1)c1cccs1` it is 49.9%; for `CCOC(=O)c1c(C)nc2c(c1N)CC(=O)N2CCc1ccccc1` it is 24.3%. Turning to `COc1cc(NC(=O)COc2cc(C)nc3ccc(OC)cc23)cc(OC)c1`, the growth is 93.6%.

With `O=C1Nc2ccccc2C12C=C(c1ccccc1)Nc1c2c(-c2ccccc2)nn1-c1ccccc1` (stereo not given), the growth is 46.6%. Regarding `Nc1c(C(=O)Nc2ccccn2)sc2nc3c(cc12)C(=O)CCC3`, the growth was 64.3%. With `CCOC(=O)c1c(C)nc2c(c1N)/C(=C/c1cccs1)C(=O)N2c1ccc(OC)cc1`, the growth is 20.5%.

On to `C=C1C(=O)O[C@H]2[C@H]1CCC(/C=N/c1ncc(Br)cc1N)=C\CC[C@@]1(C)O[C@@H]21`, for which the growth is 4.39% (active). For `Nc1c(C(=O)Nc2cccc3ccccc23)sc2nc3c(cc12)CCCCCC3`, the growth is 19.8%. In the case of `Cc1cnc(-c2ccc(-c3ccc(NC(=O)Nc4c(F)cc(F)cc4F)cc3F)c3c2C(=O)NC3)[nH]1`, the growth was 39%. As for `[2H]c1cc2c(c([2H])c1F)/C(=C/c1[nH]c(C)c(C(=O)NCCN(CC)CC)c1C)C(=O)N2`, the growth is 63.1%. As to `CCSc1ccc(C2C(Br)C(=O)N2c2cc(OC)c(OC)c(OC)c2)cc1` (stereo not given), the growth is 17.4%. Take `COc1ccc(N(C)c2nc(Cl)nc3ccn(C)c23)cc1`: the growth was 0.816% (active). As to `Cc1nccc2c3ccc(OCc4cn(-c5ccc(Br)cc5)nn4)cc3n(CC(C)C)c12`, the growth is 40.7%. In the case of `S=C(Nc1ccccc1)c1ccccn1`, the growth is 91.2%. For the compound `S=C(Nc1ccc(Cl)cc1)c1ccccn1`, the growth was 92.7%.

Consider `Cc1ccc(C(=O)O)o1`, for which the growth is 108%. Consider `Cc1ccn2c3c(c(C(=O)O)c2c1)C(=O)c1ccccc1C3=O`, for which the growth was 80.1%. Regarding `COC(=O)CCc1cc(O)c2c(c1)[C@@H](C(=O)OC)[C@H](c1ccc(O)c(O)c1)O2`, the growth is 90.6%. Turning to `C[C@]12CC[C@@H]3c4ccc(O)cc4CC[C@H]3[C@@H]1C[C@H](O)C2`, the growth was 82.7%. The figure for `C/C(=C\c1cnc(C)s1)[C@@H]1C[C@@H]2O[C@@H]2CCC[C@H](C)[C@H](O)[C@@H](C)C(=O)C(C)(C)[C@@H](O)CC(=O)O1` is 48%; for `O=C(O)c1cc(N=Nc2ccc(-c3ccc(N=Nc4c(S(=O)(=O)O)cc5ccc(Nc6ccccc6)cc5c4O)cc3)cc2)ccc1O` it is 107%. Then `CCN(CC)CC#CCOC(=O)[C@]1(C)CCC[C@]2(C)[C@H]3C[C@H]4C(C(C)C)=C[C@]3(CC[C@H]21)[C@@H]1C(=O)CCC(=O)[C@@H]14`, with 39.6%; and `Nc1c(C(=O)c2ccccc2)sc2nc(-c3cc4ccccc4o3)cc(-c3ccc(Cl)cc3)c12`, with 95.8%; and `OCCNc1nc(NCCO)nc(Nc2ccc(C3=NN(c4ccc(Cl)cc4)C(c4ccc(Cl)cc4)C3)cc2)n1` (stereo not given), with 65.3%.
